# Data: PubChem BioAssay (NCI)
# The panel holds about 83,000 compounds, 20% with a hit somewhere; the sample as a whole holds those more often.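 Growth was measured after 48 h exposure to one concentration of compound in 96-well plates. Values under 10 count as active.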 Values without a mark were called inactive. Active and inactive are the calls of the source.
# How the values were obtained:
# Test in all cases: NCI-60 one-dose screen, 48 h (100 = growth as untreated, 0 = no growth, -100 = all killed)
# Conditions in all cases: 10 µM unless noted
# [1] = system: SR leukemia
# [2] = system: RPMI-8226 leukemia
# [3] = system: OVCAR-8 ovarian
# [4] = system: OVCAR-5 ovarian
# [5] = system: OVCAR-4 ovarian
# [6] = system: SK-OV-3 ovarian
# [7] = system: OVCAR-3 ovarian
# [8] = system: HS 578T breast
# [9] = system: NCI/ADR-RES ovarian
SMILES,growth [1],growth [2],growth [3],growth [4],growth [5],growth [6],growth [7],growth [8],growth [9]
Cc1ccc(-c2csc(N)n2)cc1,86.3%,89.2%,101%,94%,94%,108%,114%,115%,104%
O=C1C(=O)c2c(nc3ccc(Cl)cn23)-c2ccccc21,-86.5% (active),-53.7% (active),-100% (active),-100% (active),-100% (active),-100% (active),-96% (active),-33.8% (active),-41.1% (active)
Cc1ccc(S(=O)(=O)NCCN2c3nc4ccccc4cc3Sc3cc4ccccc4nc32)cc1,73.7%,78.7%,34.1%,85.6%,22.9%,53.3%,83.7%,33.4%,63.1%
COc1cccc(-c2nc3cc(NC(=O)c4ccc(Cl)c(C#N)c4)ccc3o2)c1,38.2%,-2.38% (active),-54.6% (active),73.3%,-90.4% (active),15.6%,-30.6% (active),39.1%,3.74% (active)
O=C(N/N=C/c1cccc(O)c1O)c1ccccc1,18.2%,32.1%,4.99% (active),30.1%,4.38% (active),41.2%,16.2%,66.1%,11%
CN1C(=O)C(C2=NN(C=O)C(c3ccc(F)cc3)C2)C(=O)N(C)C1=O (stereo not given),101%,95.8%,98.9%,97.1%,102%,94.6%,99.9%,–,99.2%
COc1cc(-c2nc3sc4c(c3c(=O)[nH]2)CCCCCC4)cc(OC)c1OC,15.5%,7.95% (active),25.2%,37.8%,61.6%,14.2%,-3.03% (active),5.2% (active),-6.9% (active)
Nc1nc(Nc2ccccc2SSc2ccccc2Nc2nc(N)nc(C(Cl)(Cl)Cl)n2)nc(C(Cl)(Cl)Cl)n1,14.8%,36.1%,47.9%,82%,65.3%,121%,64.6%,73.4%,48.9%
CC1Cc2ccccc2N1C(=O)c1ccc(C(=O)c2ccccc2)cc1 (stereo not given),97.6%,74.3%,88.4%,143%,71.2%,102%,78.9%,96.3%,61.7%
CCOC(=O)c1sc(NC(=O)COc2ccc(/C=C3\CCc4cc(OC)ccc4C3=O)cc2)nc1C,44.3%,42.5%,90.5%,103%,92.6%,122%,105%,94.4%,86.6%
COc1cc2c(cc1OC)C(=O)/C(=C/c1cccc(OCC(=O)c3ccccc3)c1)C2,42.2%,43.3%,76.8%,105%,86%,117%,118%,77.2%,50.2%
O=C1c2cccc(NCCN=Cc3ccccc3O)c2C(=O)c2c(NCCN=Cc3ccccc3O)cccc21,-20.9% (active),-9.08% (active),17%,15.9%,2.43% (active),29%,11.1%,4.31% (active),93.9%
COc1cccc(C2=NN(C(C)=O)C(c3cc(OC)c(OC)c(OC)c3)C2)c1 (stereo not given),-6.23% (active),4.18% (active),37.5%,58.3%,48.5%,30.4%,33.1%,15.4%,19%
CC(=O)Nc1ccc(C(=O)COc2cccc(/C=C3\CCc4ccccc4C3=O)c2)cc1,52.4%,19.6%,88.4%,104%,83.4%,95.5%,238%,99.7%,83%
O=C(c1ccc(N2CCOCC2)cc1[N+](=O)[O-])N1CCOCC1,423%,128%,73.5%,102%,52%,110%,110%,–,108%
c1ccc(N2c3nc4ccccc4cc3Sc3cc4ccccc4nc32)nc1,77.7%,80.9%,88.8%,81.9%,102%,104%,96.7%,83.2%,82.7%
COc1ccc2cc(-c3nc4ccccc4[nH]3)c(=O)oc2c1,36.5%,115%,101%,101%,99.3%,104%,106%,–,93%
O=C(N/N=C/c1ccc(Cl)cc1Cl)c1ccccc1Nc1cccc(C(F)(F)F)c1,56.3%,58.4%,71.6%,85.6%,65.6%,97.4%,53.3%,–,73.4%
CC[n+]1c(/C=C/c2ccc(N3CCCC3)cc2)cccc1/C=C/c1ccc(N2CCCC2)cc1,57.2%,-41.1% (active),-87.3% (active),-80.1% (active),-73.8% (active),-95.6% (active),-90.1% (active),-70.2% (active),-68.6% (active)
Cc1nn(-c2nc3ccccc3s2)c(C)c1Oc1ccccc1O,19.6%,33.1%,50.6%,121%,74.9%,75.3%,75.5%,39%,101%
O=C(NCCCl)NCCN1c2nc3ccccc3cc2Sc2cc3ccccc3nc21,35.9%,42%,56.2%,82.2%,49.5%,77.1%,142%,58%,57.4%
COc1cc(/C=N/NC(=O)c2ccc(C(F)(F)F)nc2Nc2cc(Cl)ccc2C)cc(OC)c1OC,91.8%,64.7%,99.8%,103%,104%,106%,123%,104%,98.3%
COC(=O)N/N=C/c1coc2ccc(Cl)cc2c1=O,53.8%,60.3%,110%,95.3%,97%,92.3%,63.4%,92.8%,99%
CCc1ccc(-c2nc(SCC(=O)NC3CCCCC3)n[nH]2)cc1,12.6%,32.8%,70%,94.2%,72.6%,84.8%,64%,–,75.4%
COc1ccc2ncccc2c1Cc1c(OC)ccc2ncccc12,25.7%,69.2%,87.3%,91.4%,83.3%,83.6%,72.9%,72.6%,40.8%
O=C(O)CCNS(=O)(=O)c1ccc(-c2ccccc2)cc1,88.9%,69%,97.7%,107%,101%,107%,114%,9.34% (active),108%
COCCOCCOCCOCCOc1ccc2c(c1)C(=O)c1nc3ncccc3c(=O)n1-2,-86.3% (active),-55.5% (active),0.221% (active),-98.6% (active),-15.3% (active),-4.3% (active),-60.7% (active),-25.2% (active),0.343% (active)
COC(=O)c1cc2c(/C=C3/NC(=S)NC3=O)coc2n1C,78.3%,75.8%,76.3%,96.7%,112%,68.5%,95.6%,66.3%,105%
CCOC(=O)c1cc2oc(/C=C/c3cc(=O)c4cc(Cl)ccc4o3)cc2[nH]1,87.9%,94.3%,105%,89.3%,89.6%,98.5%,72.3%,71.2%,93.6%
COC(=O)C1CCN(S(=O)(=O)c2ccc(-c3ccccc3)cc2)CC1,75.7%,144%,81.6%,106%,103%,98.4%,114%,117%,116%
